Sampled rows, rich in hits. Any-hit rate of the full collection: about 2.2%.
A549 viability: A549 cytotoxicity, counter-screen for Nrf2 inhibitors; A549 ARE-Fluc cells, CellTiter-Fluor viability, 18-24 h; Potency, µM (top dose mostly 46 µM), most hits filed as inhibitors; AID 504648; 390,000 tested, 0.16% active
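A549 ARE_Fluc cells in 5% FBS OPTI-MEM were exposed to compounds in concentration-response for 18-24 h at 37 deg C. Viability was read by CellTiter-Fluor fluorescence (Ex 405/Em 525) after 30 min, before the luciferase read.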
Nrf2 inh: blocks Nrf2 signaling; A549 ARE-Fluc reporter, luciferase luminescence, 18-24 h; Potency, µM (titrated, usually from 46 µM), actives largely listed as inhibitors; 360,000 tested, 2.1% active; AID 504444; note: nearly all actives have a fitted effect of over 60% in size
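A549 ARE_Fluc cells (5000/well, 5% FBS OPTI-MEM) pre-incubated 2 h, then treated with compounds 18-24 h at 37C/5% CO2 in concentration-response. CellTiter-Fluor viability read first; BugLite luciferase luminescence after 15 min at room temperature gives Nrf2 activity.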
Pin1 inhibitor: inhibitors of human Pin1 | Q13526 | Pin1 FP peptide displacement, HiFluor488, 10 min | Potency, µM (titrated, usually from 115 µM), actives largely listed as inhibitors | 390,000 tested, 0.009% active; active = well fitted inhibition curve with a large enough effect in the polarisation, with a control signal flat, not every such curve was filed as active; inconclusive = small, poorly fitted or top-dose-only effect, or effect the other way, or a change in a side signal; inactive = no such curve, though single readings can be large or run the other way; the % refers to the polarisation
Target sequence (Q13526 whole entry, looked up): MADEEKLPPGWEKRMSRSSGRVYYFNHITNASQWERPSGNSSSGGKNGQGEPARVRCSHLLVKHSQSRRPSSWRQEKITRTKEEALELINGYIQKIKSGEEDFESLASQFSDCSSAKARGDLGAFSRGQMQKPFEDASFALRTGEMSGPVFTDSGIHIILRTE
Nrf2 ARE act: activators of Nrf2 (ARE) signaling | AREc32 ARE-luciferase reporter (MCF7-derived line), luminescence, 24 h | Potency, µM (highest dose often 46.1 µM), most hits filed as activators | 410,000 tested, 0.31% active; note: nearly all actives have a fitted effect of over 65% in size
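Each well held 1000 AREc32 cells, which were incubated with compound for 24 hr at 37 deg C after overnight attachment, and ARE reporter activity was quantified by firefly luciferase luminescence.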
Large screens that a line does not name were inactive. Unless noted, calls come from the whole dose curve; as a rule, active = well fitted curve in the direction sought with a large enough effect; inconclusive = small, poorly fitted or top-dose-only effect, or another doubt; inactive = no such curve, though single readings can be large; an effect the other way counts as inactive or inconclusive.

COC(=O)CC1(C(=O)OC)Oc2ccc(Br)cc2C(=O)N1c1ccc(Br)cc1Cl (stereo not drawn)	Nrf2 inh 16.4µM
Cc1ccc(NC(=O)C(C)c2ccc(-c3ccccc3)c(F)c2)cc1 (stereo not drawn)	A549 viability inconclusive, Nrf2 inh 15µM
COc1ccc(N2CCN(C(=O)CCCNC(=O)Cn3cnc4sc(C)c(C)c4c3=O)CC2)cc1	none
O=C(O)CSCC(=O)Nc1ccc(C2CCCCC2)cc1	Nrf2 inh 5.2µM
COc1ccccc1NC(=O)C(=O)N/N=C/c1cccs1	Nrf2 inh inconclusive, Nrf2 ARE act 11.2µM
COc1ccc(CCNC(=O)c2ccc3c(c2)c(C)c(C)n3Cc2ccc(F)cc2)c(OC)c1OC	none
O=C(CCl)N(c1ccccc1)C1CCS(=O)(=O)C1 (stereo not drawn)	A549 viability inconclusive, Nrf2 inh 23.1µM, Pin1 inhibitor inconclusive
O=C(Nc1nc2c(s1)CCCC2)c1ccc(Br)o1	Nrf2 inh inconclusive, Pin1 inhibitor inconclusive, Nrf2 ARE act 12.6µM
Cc1ccc(/C=C/c2ccc(N(C)C)cc2)[n+](C)c1	A549 viability 10.3µM, Nrf2 inh 4.11µM, Pin1 inhibitor inconclusive
Cc1nn(C)c(C)c1NC(=O)COc1ccc(F)cc1Br	Nrf2 inh 23.1µM
C=CCSC1=N/C(=C\C=C\c2ccco2)C(=O)S1	Nrf2 ARE act 13µM
CC(=O)N1CCOc2ccc(S(=O)(=O)N3CCC(C(=O)Nc4ccc(F)cc4)CC3)cc21	Nrf2 inh inconclusive
Cc1ccc2c(c1)c1c3n2CCN(C(=O)c2cccc(C(F)(F)F)c2)C3CCC1 (stereo not drawn)	Nrf2 inh inconclusive
O=C(Nc1ccccc1)Nc1ncc([N+](=O)[O-])s1	A549 viability 23.1µM, Nrf2 inh inconclusive
COc1ccc(CCNC(=O)c2cc3sc(Cl)cc3n2C)cc1OC	Nrf2 inh 25.9µM
Cc1ccc(C2CC(c3cccs3)=NN2C(=O)CSC2=NCCS2)cc1 (stereo not drawn)	Nrf2 inh 16µM
Cc1cc(C)cc(OCC(=O)N2N=C(C(F)(F)F)CC2(O)C(C)(C)C)c1 (stereo not drawn)	none
Cc1ccc(C)c(N2CCN(C(=O)c3c4c(nc5ccccc35)C(=O)N(C3CCCCC3)C4)CC2)c1	Nrf2 inh inconclusive
COc1ccc2c(c1)CCc1c(C(=O)Nc3cc(C)n(Cc4ccc(Cl)cc4)n3)noc1-2	none
COc1ccccc1OCc1ccc(C(=O)Nc2ccccc2)cc1	none
O=S(=O)(c1ccc(Br)cc1)N1CCN(c2nc(-c3ccccc3)nc3ccccc23)CC1	none (no result: Nrf2 ARE act)
COC(=O)c1c(C)[nH]c(C(=O)/C=C/c2ccc(C)cc2)c1C	Nrf2 inh 2.6µM
C=CCN1C(c2ccc(Br)cc2)=CS/C1=C(\C#N)c1nnc(N2CCOCC2)n1-c1ccccc1	A549 viability inconclusive, Nrf2 inh 25.9µM, Pin1 inhibitor inconclusive
CCOc1ccc(NC(=O)COc2ccc(C(=O)NCc3cccnc3)cc2OC)cc1	none
COC(=O)c1ccc2nc(-c3ccc(OC)c(OC)c3)c(CC3CCCCC3)n2c1	none (no result: A549 viability, Nrf2 inh, Pin1 inhibitor)
CCNC(=O)c1c(NC(=O)c2nc(S(=O)(=O)CC)ncc2Cl)sc2c1CCCC2	A549 viability 20.6µM, Nrf2 inh 20.6µM
CC1=C(C(=O)OCc2ccc(C)cc2)C(c2ccccc2F)CC(=O)N1 (stereo not drawn)	Nrf2 inh inconclusive
O=C(Nc1ccccc1)c1cccc(N2C(=O)C3C4C=CC(C5CC45)C3C2=O)c1 (stereo not drawn)	Nrf2 inh 20.6µM
CN1CCN(c2ccc(Nc3nn4c(=O)c5ccccc5nc4s3)cc2)CC1	none (no result: A549 viability, Nrf2 inh, Nrf2 ARE act)
O=C(N/N=C/C(Cl)=C\c1ccccc1)c1cccs1	Nrf2 inh inconclusive, Nrf2 ARE act 11µM
CN(CC1CCCO1)S(=O)(=O)c1ccc(C(=O)Nc2ccccc2F)cc1 (stereo not drawn)	Nrf2 inh inconclusive
O=C(NNC(=S)NC(=O)c1ccc(Br)cc1)c1ccc([N+](=O)[O-])cc1	Nrf2 inh 20.6µM
O=C(CSc1n[nH]c(=O)n1Cc1ccco1)Nc1ccccc1	none
CCC(=O)N1CCc2cc(S(=O)(=O)CCC(=O)Nc3ccc(Cl)c(C(F)(F)F)c3)ccc21	Nrf2 inh 20.6µM
CS(=O)(=O)N1CCc2cc(C(=O)Nc3ccc(Cl)c(C(F)(F)F)c3)ccc21	Nrf2 inh 20.6µM
C=CCc1c(C)nc2nc(SCC(=O)Nc3ccc(OCC)cc3)nn2c1C	none (no result: Nrf2 inh)
COc1cc(F)c(S(=O)(=O)N2CCN(S(=O)(=O)c3ccc4c(c3)OCCO4)CC2)c(F)c1	none (no result: Nrf2 ARE act)
CC(Cc1cccs1)NC(=S)Nc1ccc(Cl)c(Cl)c1 (stereo not drawn)	Nrf2 inh inconclusive, Pin1 inhibitor inconclusive
O=C(CNC(=O)c1ccccc1)N[C@H](C(=O)Nc1cc(C(F)(F)F)ccc1Cl)c1ccccc1	none (no result: Nrf2 ARE act)
Cc1cc(NC(=O)CSc2nc(C(C)C)nc3sc(C)c(C)c23)no1	A549 viability inconclusive, Nrf2 inh 14.6µM
CCN(CC)c1ccc(/C=N/NC(=O)c2cccc(S(=O)(=O)Nc3ccccc3OC)c2)c(O)c1	Nrf2 inh 23µM, Pin1 inhibitor inconclusive
COC(=O)c1ccc2nc(-c3cccc(Br)c3)c(CC3CCCCC3)n2c1	Nrf2 ARE act 8.91µM (no result: A549 viability, Nrf2 inh, Pin1 inhibitor)
COc1ccc(-c2cc(C(F)(F)F)nc(SCC(=O)N3CCCCC3)n2)cc1OC	none
CC(=O)c1ccc(-c2cc(C3C4C=CCC(C)C4C(=O)N3Cc3ccccc3)ccc2F)cc1 (stereo not drawn)	Nrf2 inh inconclusive (no result: Nrf2 ARE act)
CC[C@]12c3[nH]c4ccc(Cl)cc4c3CCN1C(=O)[C@@H](CC(=O)NCCC1=CCCCC1)C[C@@H]2C(=O)N1CCN(C(=O)c2ccco2)CC1	A549 viability inconclusive, Nrf2 inh 16.4µM, Pin1 inhibitor inconclusive
CC(=O)Nc1ccc(-c2csc(NC(=O)Cc3cccc(F)c3)n2)cc1	Nrf2 inh 20.6µM
COc1ccccc1N1CCN(C(=O)CCCNC(=O)Cn2cnc3sc(C)c(C)c3c2=O)CC1	Nrf2 inh 23µM
Cc1ccc(/C=C/C(=O)OCC(=O)Nc2cccnc2Cl)o1	Nrf2 ARE act 2.8µM
Cc1ccc2cc3c(NC(=O)c4ccco4)nn(C)c3nc2c1	Nrf2 inh inconclusive, Nrf2 ARE act 3.2µM
COc1ccc(NC(=O)Cn2nnc(-c3ccccc3NS(=O)(=O)c3ccccc3)n2)cc1	Nrf2 inh 21µM
Cc1ccc(C(=O)Nc2ccc(S(=O)(=O)N3CCc4ccccc4C3)cc2)o1	none (no result: Nrf2 inh)
CSc1cc2c(s1)c1cnn(Cc3cccc(O)c3)c(=O)c1n2C	Nrf2 inh inconclusive, Pin1 inhibitor inconclusive (no result: Nrf2 ARE act)
Cc1ccc(NC(=O)c2ccc(-n3nncc3-c3ccccc3)cc2)cc1	Nrf2 inh inconclusive (no result: Nrf2 ARE act)
c1nc(N2CCOCC2)c2c3c(sc2n1)CCCC3	none
Cc1nc2ccc(NS(=O)(=O)c3ccc(F)c(F)c3F)cc2s1	none
O=C(O)CCC(=O)Nc1nnc(C(F)(F)F)s1	none (no result: Nrf2 inh)
CC(C)(C)NC(=O)C1Cc2ccccc2CN1S(=O)(=O)c1ccc(F)cc1 (stereo not drawn)	none
N#C/C(=N\Nc1cccc([N+](=O)[O-])c1)C(=O)c1ccc(Br)cc1	Nrf2 inh 9.2µM, Pin1 inhibitor inconclusive
N#Cc1nc(Nc2cccc(C(F)(F)F)c2)nc(NC2CCCC2)n1	none (no result: Nrf2 ARE act)
Cc1ccc2c(Cl)cc(Cl)c(OCC(=O)Nc3cccc(S(=O)(=O)N(C)C)c3)c2n1	none
